# Screens deposited in PubChem BioAssay by several laboratories.
# GRK2 aptamer HTS: human GRK2 inhibition via aptamer displacement; P25098; 0.59% of 330,000 active; bead flow cytometry, FAM-aptamer displacement from GRK2; inhibition of aptamer binding, % at 10 µM; AID 488847;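 active means inhibition of aptamer binding above 40%, roughly 3 SD of noise, on plates passing a quality check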;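 further: median bead fluorescence of bound FAM aptamer so fluorescent compounds give negative values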
# Target sequence (P25098 whole entry, looked up): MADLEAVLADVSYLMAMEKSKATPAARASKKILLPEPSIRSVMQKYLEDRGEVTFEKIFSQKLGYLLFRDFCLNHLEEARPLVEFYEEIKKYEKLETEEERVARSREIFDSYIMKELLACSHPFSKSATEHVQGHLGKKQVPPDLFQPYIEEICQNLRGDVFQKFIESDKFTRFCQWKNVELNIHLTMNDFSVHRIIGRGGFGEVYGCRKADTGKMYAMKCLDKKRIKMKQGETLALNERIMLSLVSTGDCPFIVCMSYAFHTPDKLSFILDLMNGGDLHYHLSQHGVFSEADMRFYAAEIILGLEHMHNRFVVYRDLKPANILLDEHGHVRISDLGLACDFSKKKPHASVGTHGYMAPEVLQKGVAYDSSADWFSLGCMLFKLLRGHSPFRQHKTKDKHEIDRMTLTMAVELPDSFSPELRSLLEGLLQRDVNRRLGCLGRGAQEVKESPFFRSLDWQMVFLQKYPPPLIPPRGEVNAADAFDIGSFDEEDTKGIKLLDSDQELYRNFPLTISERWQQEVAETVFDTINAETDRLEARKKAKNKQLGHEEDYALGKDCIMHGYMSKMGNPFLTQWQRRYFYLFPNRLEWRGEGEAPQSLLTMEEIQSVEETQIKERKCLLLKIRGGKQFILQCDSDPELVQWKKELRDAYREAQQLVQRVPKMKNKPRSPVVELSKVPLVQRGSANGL
# Bfl-1 A1 inh: inhibitors of the anti-apoptotic protein A1, read as caspase activation. MEF A1-2A-BIM cells, Caspase-Glo 3/7 luminescence, 3 h; percent of clofoctol response, vehicle zero. caspase activation, % (no concentration beside the values). 0.066% of 330,000 active. AID 2462;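 active means over half of replicate activation scores above 10%, or exactly half above 10 with the replicate mean above 10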
# VLA-4 inh: inhibition in a human VLA-4 binding assay. 0.2% of 330,000 active. P13612. inhibition, % (about 7 µM as worked out from the volumes in the protocol). VLA-4 expressing cells, ligand binding flow cytometry; in the data active means inhibition above about 50%
# Beta2AR agonist: activates human beta-2 adrenergic receptor causing internalization; response, % (concentration not given with the values); Am2.2-beta2AR cells, FAP receptor internalization, flow cytometry; P07550; 0.43% of 340,000 active;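 active means response above a set limit, near 3 SD of response in nonfluorescent compounds, cut at about 42% in these data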
# NTR1 agonist: NTR1 (human) agonism. NTR1-U2OS beta-arrestin-GFP spot imaging, agonist mode. activation, % at 20 µM. 0.17% of 330,000 active;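 active means activation at or above 40% of the spot to cytoplasm intensity ratio, with at least 20 cells analyzed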;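 further: 0% = DMSO without peptide and 100% = 100 nM NTR1 peptide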
# B2AR ag CP1: human beta-2 adrenergic receptor agonism, cherry pick; shares compounds with Beta2AR agonist; Am2.2-beta2AR cells, FAP surface receptor, flow cytometry; stronger effect = lower value; percent response (surface receptor), % at 10 µM; 25% of 1,100 active; AID 540358;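 active means surface receptor percent response at or below 58%, roughly 3 SD from nonfluorescent compounds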
# B2AR FAP counter: fluorescence artifact in beta-2AR agonist FAP counterscreen; shares compounds with Beta2AR agonist; Am2.2 cells, FAP fluorogen flow cytometry; stronger effect = lower value; calls only at 10 µM; 1,100 tested, under 10 active;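 active means percent response below a set limit in fluorescence channel 1 and below 50% in channel 8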
# * = called active by the depositor; i = inactive; · = no result given. Shown are actives, neighbours in structure and some others; about 1.3% of the full set was active somewhere.
SMILES,GRK2 aptamer HTS,Bfl-1 A1 inh,VLA-4 inh,Beta2AR agonist,NTR1 agonist,B2AR ag CP1,B2AR FAP counter
Cc1ccc(C(=O)NCCC(=O)Nc2ccccc2C)cc1,1,0,19,1,0,·,·
CC1=C/C(=N\NC(=S)NCc2ccccc2)CC1,1,0,-14,-2,0,102,i
CCCNC(=O)CN1CCC(c2nc3ccccc3[nH]2)CC1,1,-1,-23,-5,0,·,·
CC(C)(C)OC(=O)N1CC2(CCCCC2)CC1Cc1ccc(C(F)(F)F)cc1 (stereo unspecified),·,·,·,·,·,100,i
Cc1oc(CC(C)C)cc1C(=O)Nc1cccc2ccccc12,0,-1,11,43*,1,99,i
COc1ccc(NC(=O)COc2ccc(S(=O)(=O)N3CCOCC3)cc2C)cc1OC,0,-1,-10,5,0,111,i
CC(C)c1cccc(-c2ccc3c(c2)S(=O)(=O)c2cccc(C(=O)NCc4ccccc4)c2C3=O)c1,0,2,1,5,10,·,·
Cn1cc(CCC(=O)N2CCCC(CCC(=O)NCc3ccccc3F)C2)cn1 (stereo unspecified),0,0,2,-3,1,·,·
Cc1nn(Cc2ccccc2)c(N)c1-c1ccccc1,2,-1,12,50*,-2,101,i
CCn1c(SCC(=O)N2CCCC2)nnc1-c1ccc(N)cc1,0,0,-15,86*,0,6.8*,i
CC(=O)c1ccc(OCc2cc(C(=O)N(C)CCOc3ccc(C)cc3)no2)cc1,0,-3,11,86*,3,20*,i
CC(=O)OCC1=C(C(=O)O)N2C(=O)C(NC(=O)CCn3nc(C(F)(F)F)c(Br)c3C3CC3)C2SC1 (stereo unspecified),3,0,-1,-4,-1,·,·
COc1ccc(-c2nnc3ccc(SCC(=O)N4CCCC4)nn23)cc1,1,1,10,-19,4,·,·
Cc1ccccc1COC(=O)CCC1=NS(=O)(=O)c2ccccc2N1,1,0,4,0,2,·,·
CCOc1ccccc1CNC(=O)C1CCN(c2nnc(C)c3c(C)n(-c4ccc(C)cc4)nc23)CC1,0,1,-7,53*,38,24*,i
CCOC(=O)CSc1ccc(-c2nc3ccccc3[nH]2)cn1,0,0,10,46*,-4,107,i
O=C1c2cc(CO)cc(O)c2C(=O)c2c(O[C@@H]3OC(CO)[C@@H](O)[C@@H](O)[C@@H]3O)cccc21 (stereo partly specified),1,0,31,-2,-2,·,·
COc1ccc(C(=O)CCC(=O)Nc2ccc(N3CCCCC3)cc2)cc1OC,1,0,3,72*,1,98,i
O=C(CSc1ccc(Cl)cc1)Nc1ccccc1N1CCN(C(=O)c2ccccc2)CC1,1,0,-1,43*,17,65,i
CCN(CC)C(=O)CSc1nc(-c2ccccc2)cc(=O)[nH]1,0,1,13,-2,-2,120,i
Cc1cccc(-n2ccc(=O)c(C(=O)Nc3ccc(S(=O)(=O)N4CCOCC4)cc3)n2)c1,3,0,-12,3,1,·,·
CC1CCCC(C)N1C(=O)CSc1ncccn1 (stereo unspecified),0,0,-13,-1,0,·,·
Cc1ccc(C(C)C)c(OCC(=O)NNC(=O)Cc2ccc(S(=O)(=O)N3CCOCC3)s2)c1,0,0,-15,5,1,·,·
COc1ccc(C(=O)NCC(=O)OCC(=O)Nc2cc(OC)ccc2OC)cc1,0,2,19,64*,3,102,i
Cc1nc2cc(N3CCOCC3)c(NC(=O)C3CC3)cc2c(=O)n1Cc1ccccc1,0,1,-11,49*,-2,65,i
SMILES,GRK2 aptamer HTS,Bfl-1 A1 inh,VLA-4 inh,Beta2AR agonist,NTR1 agonist,B2AR ag CP1,B2AR FAP counter
CCOC(=O)CSCC(=O)N1CCC(Cc2ccccc2)CC1,2,1,0,66*,2,90,i
O=C(NCCCN1CCN(CCCNC(=O)c2ccc(F)cc2)CC1)c1ccc(F)cc1,0,1,12,-9,0,125,i
CC1CC2(CCCCC2)Nc2ccc3ccccc3c21 (stereo unspecified),0,1,-4,5,3,·,·
CC(Oc1ccc(Cl)cc1Cl)c1nc(-c2ccc(NC(=O)c3ccco3)cc2)no1 (stereo unspecified),2,0,31,66*,9,59,i
Cc1cc(C)c2c(N)c(-c3nnc(SCc4ccc(Cl)cc4)n3C)sc2n1,4,1,0,111*,2,21*,i
OC(c1ccccc1)C(O)C(c1ccccc1)N1CCCCC1 (stereo unspecified),·,·,·,-2,·,·,·
CC1(C)CC(Cc2cccc(C(F)(F)F)c2)N(C(=O)OC(C)(C)C)C1 (stereo unspecified),·,·,·,·,·,111,i
CC(=O)Oc1ccc(-c2csc(Nc3ccc(S(N)(=O)=O)cc3)n2)cc1,1,0,6,11,3,·,·
CC(=O)c1cccc(NC2c3ccccc3C(=O)N2Cc2ccco2)c1 (stereo unspecified),0,0,7,-6,2,·,·
COc1cc(NC(=S)N2CCN(C)CC2)cc(OC)c1,5,-1,14,4,-1,·,·
CC(Sc1nc(-c2ccccc2)cc(C(F)(F)F)n1)C(=O)N1CCCCC1 (stereo unspecified),11,4,-5,99*,0,11*,i
O=c1[nH]c2ccccc2cc1CN(Cc1cccnc1)S(=O)(=O)c1ccc(Cl)cc1,3,0,5,-9,2,153,i
COc1ccc(C(=O)N(C)Cc2ccc(C)o2)cc1OC1CCN(C(C)C)CC1,1,0,6,3,0,·,·
Cc1ccc(Cn2ccc(NC(=O)c3cc4nc(-c5ccco5)cc(C(F)(F)F)n4n3)n2)cc1,2,0,-11,112*,5,7.1*,i
CS(=O)(=O)N(CC(=O)NCCSCc1cccc(Cl)c1)c1ccccc1F,0,0,3,-16,0,·,·
CCN(C(=O)c1ccc(NC(C)=O)cc1)c1ccccc1C,2,1,14,-16,3,·,·
CCOC(=O)CSc1nnc(Cc2cc(=O)[nH]c(=O)[nH]2)n1-c1cccc(OC)c1,0,1,0,4,-1,·,·
O=C(NCCN1CCOCC1)c1ccc(F)cc1,0,0,12,-6,-1,·,·
COc1cccc(/C=C/C(=O)Nc2cccc(C(C)=O)c2)c1OC,0,-4,-15,28,3,·,·
O=C(c1ccccn1)N1CCCC(N2CCN(c3ccccc3)CC2)C1 (stereo unspecified),1,0,5,3,0,·,·
CS(=O)(=O)c1ccc(C(=O)OCc2nnc(-c3ccccc3)o2)cc1[N+](=O)[O-],·,·,·,85*,·,84,i
